The panel holds about 83,000 compounds, 20% with a hit somewhere; the sample as a whole holds those more often.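 For each line, cells grew in 96-well plates with the test compound present at a single concentration for 48 hours.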 A number with no mark means an inactive call. Active and inactive are the calls of the source. The calls were made as follows: active = growth percent below 10; inactive = the rest.
Experiments:
Test in all cases: NCI-60 one-dose screen, 48 h (100 = growth as untreated, 0 = no growth, -100 = all killed)
Conditions in all cases: 10 µM unless noted
HCT-15 colon = test system: HCT-15 colon
HT29 colon = test system: HT29 colon
SNB-75 CNS = test system: SNB-75 CNS
SNB-19 CNS = test system: SNB-19 CNS
U251 CNS = test system: U251 CNS
PC-3 prostate = test system: PC-3 prostate
SK-MEL-5 melanoma = test system: SK-MEL-5 melanoma
UACC-62 melanoma = test system: UACC-62 melanoma
LOX IMVI melanoma = test system: LOX IMVI melanoma
SK-MEL-28 melanoma = test system: SK-MEL-28 melanoma

Compound	growth (HCT-15 colon)	growth (HT29 colon)	growth (SNB-75 CNS)	growth (SNB-19 CNS)	growth (U251 CNS)	growth (PC-3 prostate)	growth (SK-MEL-5 melanoma)	growth (UACC-62 melanoma)	growth (LOX IMVI melanoma)	growth (SK-MEL-28 melanoma)
Clc1nc(Cl)c2ncn(CC3(Cn4cnc5c(Cl)nc(Cl)nc54)COC3)c2n1	-89.9% (active)	-70.1% (active)	-96.6% (active)	-99.1% (active)	-95.9% (active)	-98.4% (active)	-96.2% (active)	-92.4% (active)	-89.2% (active)	-97.9% (active)
CCOc1ccc(/C=N/Nc2cc(C)nc3ccc(Cl)cc23)cc1	-0.545% (active)	26.9%	101%	76.1%	8.99% (active)	71.2%	66.2%	68.2%	-85.6% (active)	28.2%
Clc1nc(Cl)c2ncn(CCOCCn3cnc4c(Cl)nc(Cl)nc43)c2n1	-78.7% (active)	-60.5% (active)	-92.3% (active)	-89.3% (active)	-72.3% (active)	-93.4% (active)	-91.5% (active)	-95.9% (active)	-83.2% (active)	-95.7% (active)
C=C1C(=O)O[C@H]2[C@H]1CC/C(COC(=O)CCCCCC(=O)OC/C1=C/CC[C@@]3(C)O[C@H]3[C@H]3OC(=O)C(=C)[C@@H]3CC1)=C\CC[C@@]1(C)O[C@@H]21	0.552% (active)	3.42% (active)	46.5%	62.4%	47.8%	29.8%	26.3%	8.53% (active)	-53.5% (active)	18.5%
COc1cc(-c2cc(=O)oc3cc(O)ccc23)c(OC)c2c1OCO2	92.4%	102%	84.9%	97.4%	94.6%	80.6%	90.6%	74.3%	93.8%	97%
COc1ccc(Cc2nc3cc(OC)c(OC)cc3c(=O)[nH]2)cc1	29.8%	62.9%	107%	81.7%	77.8%	86.4%	90.8%	77.6%	61%	79.3%
CC(=O)N1c2ccccc2NC2=C(C(=O)N(C)C2(C)C)C1C (stereo not given)	93.8%	25.2%	-3.29% (active)	39.9%	18.1%	36.4%	27.5%	32.3%	37.5%	56%
c1ccc(CCSc2ncnc3nc[nH]c23)cc1	98.2%	90.6%	98.7%	84.8%	91.1%	82.8%	85.1%	76.9%	80.5%	103%
CN(C)C(=O)c1cc2cnc(Nc3ccc(-c4csc5c(=O)cc(N6CCOCC6)oc45)cc3)nc2n1C1CCCC1	-11.4% (active)	-48.6% (active)	-65% (active)	1.45% (active)	-7.84% (active)	-42% (active)	-98% (active)	-69.6% (active)	-39.3% (active)	-55.9% (active)
OC1(c2ccc(Cl)c(C(F)(F)F)c2)CCN(CCCC(c2ccc(F)cc2)c2ccc(F)cc2)CC1	-78.5% (active)	-88.1% (active)	-66.3% (active)	12.1%	-93.1% (active)	-65.5% (active)	-93.5% (active)	-92.6% (active)	-96.1% (active)	-94.4% (active)
C[C@]12CCc3nc(Nc4cccc(O)c4)sc3C1=CC[C@@H]1[C@@H]2CC[C@]2(C)/C(=N\NC(N)=S)CC[C@@H]12	-29% (active)	3.21% (active)	1.36% (active)	57.9%	11.9%	20.1%	36.7%	73.1%	-73.8% (active)	9.46% (active)
C=C(C)[C@@H]1CC[C@]2(C(=O)NCCCN(CCC#N)CCC#N)CC[C@]3(C)[C@H](CC[C@@H]4[C@@]5(C)CCC(=O)C(C)(C)[C@@H]5CC[C@]43C)[C@@H]12	101%	99.1%	92%	98.9%	94.1%	94.4%	102%	99.6%	101%	107%
COc1ccc2c(c1)OC1=C(C(=O)OC1)C2c1cc(OC)c(OC)c(OC)c1 (stereo not given)	19%	6.93% (active)	41.1%	33.8%	21.6%	28.1%	16.1%	42.3%	50.8%	53.5%
CCCCCN1C=C/C(=C\C(=O)N(C)c2cccc3ccccc23)c2ccccc21	101%	90%	103%	99.7%	95.8%	94.4%	98.3%	87.4%	97.8%	107%
Clc1ccc(C2CC(c3cccc(Nc4ccncc4)c3)=NN2c2ccccc2)cc1 (stereo not given)	-48.4% (active)	-9.64% (active)	76.2%	79.7%	-11.4% (active)	36%	68.6%	93.9%	25.6%	9.8% (active)
COc1cc(-c2nc3sccn3c2-c2ccnc(NCCNS(=O)(=O)c3ccc(F)cc3)n2)ccc1F	13.2%	10.8%	52.7%	35.7%	17.5%	6.16% (active)	-75.3% (active)	-65.2% (active)	4.75% (active)	19.2%
O=C(Nc1nc(-c2ccc(Br)cc2)cs1)c1cc(-c2ccc(Br)cc2)nc2ccc(Cl)cc12	81.6%	72.6%	87.3%	86.7%	76.8%	72.8%	91.2%	77.8%	94.8%	95.9%
Cc1ccc(S(=O)(=O)Nc2ccc(Cl)cc2)cc1	107%	112%	82.7%	96.9%	96.4%	87.2%	106%	77.2%	95.1%	97.2%
CC(=O)CCSc1ccc(OC(C)=O)cc1	101%	90.1%	86.8%	97.8%	95.3%	83.8%	96.1%	93.1%	98.1%	107%
O=[N+]([O-])c1cccc(-c2nc(-c3ccc(Cl)cc3Cl)cn2-c2ccccc2)c1	-6.56% (active)	-67.8% (active)	-56.7% (active)	53.7%	-60.5% (active)	-47.7% (active)	71.4%	31.3%	3.46% (active)	-16.4% (active)
c1ccc(-c2nnc(Nc3ccc4c(c3)OCCO4)o2)c(NCc2ccncc2)c1	6.86% (active)	0.34% (active)	22.6%	28.4%	20.5%	29.7%	-50% (active)	20.7%	23.6%	63.3%
COc1cc(CNC(=O)CCCCC[P+](c2ccccc2)(c2ccccc2)c2ccccc2)c(OC)c2c1OCO2	99.8%	45.2%	68.5%	53.6%	63.7%	63.2%	84.3%	41.8%	61%	42.1%
COc1cc(NCCCN(CC(C)C)C2CCCC2)c2ncccc2c1	63.6%	71.8%	71%	84.6%	76.6%	59.4%	72.2%	73.6%	58.7%	71.2%
CN1CCN(CCCNc2nccc(-c3c(-c4ccc(F)c(O)c4)nc4sccn34)n2)S1(=O)=O	108%	57.7%	122%	114%	106%	86.9%	72.6%	11.5%	50.7%	12.8%
O=S(=O)(NCCCNc1nccc(-c2c(-c3cccc(O)c3)nc3occn23)n1)c1ccc(Br)cc1	102%	38.9%	97.4%	118%	104%	91.1%	47.1%	8.87% (active)	46.8%	35.5%
Nc1ccccc1NC(=O)c1ccc(CN2CCC/C(=C\c3cccc(Cl)c3)C2=O)cc1	15.4%	1.41% (active)	16.5%	24.3%	13.7%	17.7%	-41.9% (active)	27.1%	9.7% (active)	48.2%
